According to the antibiotic and cytotoxicity screens of Wong et al. (2023):
The whole screen tested about 39,000 compounds, of which about 1,500 (3.8%) were called active. What follows is part of a selection rich in actives, with near analogues and random picks from the rest.

tested on: HSkMC (human skeletal muscle cells); assay: cytotoxicity call (relative viability < 0.9); settings: 10 µM

Which cytotoxicity call does the source give for `C[C@@H]1CCCCO[C@H](CN(C)Cc2ccc(C(F)(F)F)cc2)[C@@H](C)CN([C@@H](C)CO)C(=O)c2cc(NC(=O)NC3CCCCC3)ccc2O1` here?
The cytotoxicity call was “inactive”.

With `C[C@@H]1CN([C@@H](C)CO)C(=O)Cc2cc(NC(=O)Nc3ccc4c(c3)OCO4)ccc2O[C@H]1CN(C)Cc1ccc(Oc2ccccc2)cc1` as the compound, how does the cytotoxicity call read?
Its cytotoxicity call is “inactive”.

Which cytotoxicity call does the source give for `C[C@@H]1CN([C@H](C)CO)C(=O)Cc2cc(NS(=O)(=O)c3cccs3)ccc2O[C@H]1CN(C)Cc1ccc(-c2ccccc2)cc1` here?
Its cytotoxicity call is “inactive”.

For `COc1ccc(NC(=O)N(C)C[C@H]2OCCCC[C@@H](C)Oc3ccc(NS(=O)(=O)c4ccc(Cl)cc4)cc3C(=O)N([C@@H](C)CO)C[C@H]2C)cc1`, which cytotoxicity call is on record?
The cytotoxicity call was “inactive”.

For `COc1ccc(NC(=O)Nc2ccc3c(c2)C(=O)N([C@@H](C)CO)C[C@@H](C)[C@@H](CN(C)C(=O)NC2CCCCC2)OCCCC[C@H](C)O3)cc1`, which cytotoxicity call is on record?
Its cytotoxicity call is “inactive”.

`C[C@@H]1CN([C@H](C)CO)C(=O)c2cc(C#CC3(O)CCCC3)cnc2O[C@@H]1CN(C)C(=O)Cc1ccncc1` was tested. Which cytotoxicity call did it give?
Its cytotoxicity call is “inactive”.

How did the cytotoxicity call turn out when `CCc1oc2ccccc2c1C(=O)c1cc(Br)c(O)c(Br)c1` was run?
The cytotoxicity call was “inactive”.

`C[C@@H]1CN([C@@H](C)CO)C(=O)c2cccc(NC(=O)Nc3cccc4ccccc34)c2O[C@@H]1CN(C)S(=O)(=O)c1cccs1` was tested. Which cytotoxicity call did it give?
Its cytotoxicity call is “inactive”.

With `C[C@@H]1CN([C@@H](C)CO)C(=O)c2cccc(NS(=O)(=O)c3ccc(Cl)cc3)c2O[C@H]1CN(C)C(=O)Nc1ccc(C(F)(F)F)cc1` as the compound, how does the cytotoxicity call read?
Its cytotoxicity call is “inactive”.

`Cc1ccc(S(=O)(=O)Nc2ccc3c(c2)CC(=O)N([C@@H](C)CO)C[C@@H](C)[C@@H](CN(C)Cc2ccc(Oc4ccccc4)cc2)O3)cc1` was tested. Which cytotoxicity call did it give?
The cytotoxicity call was “inactive”.

`C[C@H](CO)N1C[C@H](C)[C@@H](CN(C)S(=O)(=O)c2cccs2)Oc2c(NC(=O)c3cnccn3)cccc2C1=O` was tested. Which cytotoxicity call did it give?
The cytotoxicity call was “inactive”.

How did the cytotoxicity call turn out when `C[C@H]1CN([C@@H](C)CO)C(=O)c2cccc(NC(=O)NC3CCCCC3)c2O[C@@H]1CN(C)C(=O)Nc1ccc(C(F)(F)F)cc1` was run?
Its cytotoxicity call is “inactive”.

`COc1ccc(S(=O)(=O)N(C)C[C@@H]2OCCCC[C@H](C)Oc3ccc(NC(=O)CCC(F)(F)F)cc3C(=O)N([C@H](C)CO)C[C@H]2C)cc1` was tested. Which cytotoxicity call did it give?
The cytotoxicity call was “inactive”.

With `COCC(=O)N1C[C@@H](C)[C@H](OC)CN(C)C(=O)c2ccc(NC(=O)Nc3cccc(F)c3)cc2OC[C@H]1C` as the compound, how does the cytotoxicity call read?
The cytotoxicity call was “inactive”.

Which cytotoxicity call does the source give for `COc1ccc(S(=O)(=O)N(C)C[C@@H]2Oc3ccc(NS(=O)(=O)c4ccc(F)cc4)cc3CC(=O)N([C@H](C)CO)C[C@H]2C)cc1` here?
Its cytotoxicity call is “inactive”.

For `Cc1cc(C(=O)Nc2cccc3c2O[C@@H](CN(C)Cc2ccc(Oc4ccccc4)cc2)[C@H](C)CN([C@H](C)CO)C3=O)n(C)n1`, which cytotoxicity call is on record?
Its cytotoxicity call is “inactive”.

`COc1cc(-c2ccc(NN=C3C=Cc4c(S(=O)(=O)O)cc(S(=O)(=O)O)c(N)c4C3=O)c(OC)c2)ccc1NN=C1C=Cc2c(S(=O)(=O)O)cc(S(=O)(=O)O)c(N)c2C1=O` was tested. Which cytotoxicity call did it give?
The cytotoxicity call was “active”.

`C[C@@H]1CCCCO[C@@H](CN(C)C(=O)NC2CCCCC2)[C@@H](C)CN([C@H](C)CO)C(=O)c2cc(NC(=O)Nc3ccc(C(F)(F)F)cc3)ccc2O1` was tested. Which cytotoxicity call did it give?
The cytotoxicity call was “active”.

`C[C@H](CO)N1C[C@H](C)[C@@H](CN(C)Cc2ccccc2)Oc2ccc(NC(=O)Nc3ccc(C(F)(F)F)cc3)cc2CC1=O` was tested. Which cytotoxicity call did it give?
Its cytotoxicity call is “active”.

`C[C@H]1CN([C@@H](C)CO)C(=O)c2cccc(NC(=O)Nc3ccc(F)cc3)c2O[C@@H]1CN(C)Cc1ccc(C(F)(F)F)cc1` was tested. Which cytotoxicity call did it give?
The cytotoxicity call was “active”.

How did the cytotoxicity call turn out when `C[C@@H]1CN([C@@H](C)CO)C(=O)Cc2cc(NC(=O)Nc3ccc(F)cc3)ccc2O[C@@H]1CN(C)C(=O)Nc1cccc2ccccc12` was run?
Its cytotoxicity call is “inactive”.

How did the cytotoxicity call turn out when `NCc1ccc2nsnc2c1` was run?
Its cytotoxicity call is “inactive”.

`C[C@@H]1CN([C@H](C)CO)C(=O)c2c(c3ccccc3n2C)-c2ccccc2CO[C@H]1CN(C)Cc1ccc2c(c1)OCO2` was tested. Which cytotoxicity call did it give?
Its cytotoxicity call is “inactive”.

Which cytotoxicity call does the source give for `O=C1OCCN/C1=C/C(=O)c1ccccc1` here?
The cytotoxicity call was “inactive”.

`C[C@@H]1CN([C@@H](C)CO)C(=O)c2cc(NC(=O)Nc3ccccc3)ccc2O[C@H]1CN(C)Cc1ccc(Oc2ccccc2)cc1` was tested. Which cytotoxicity call did it give?
The cytotoxicity call was “inactive”.

`C[C@@H]1CN([C@@H](C)CO)C(=O)c2cc(NC(=O)CCC(F)(F)F)ccc2O[C@@H](C)CCCCO[C@@H]1CN(C)C(=O)C1CCCCC1` was tested. Which cytotoxicity call did it give?
Its cytotoxicity call is “inactive”.

With `O=C(C[C@@H]1CC[C@H]2[C@@H](COC[C@H](O)CN2C(=O)Nc2cc(Cl)cc(Cl)c2)O1)N1CCOCC1` as the compound, how does the cytotoxicity call read?
The cytotoxicity call was “inactive”.

`Cc1ccc(S(=O)(=O)Nc2ccc3c(c2)C(=O)N([C@H](C)CO)C[C@H](C)[C@@H](CN(C)S(C)(=O)=O)O3)cc1` was tested. Which cytotoxicity call did it give?
Its cytotoxicity call is “inactive”.

Which cytotoxicity call does the source give for `CO[C@H]1O[C@H](CO)[C@@H](OC(=O)Nc2ccc3c(c2)OCO3)[C@@H]2OC(=O)[C@H](Cc3cccc(Br)c3)C/C=C/C[C@@H](Cc3cccc(Br)c3)C(=O)O[C@@H]12` here?
Its cytotoxicity call is “inactive”.

Which cytotoxicity call does the source give for `Cc1noc(C)c1NC(=O)Nc1ccc2c(c1)C(=O)N([C@@H](C)CO)C[C@@H](C)[C@H](CN(C)Cc1ccccc1)OCCCC[C@@H](C)O2` here?
Its cytotoxicity call is “inactive”.

How did the cytotoxicity call turn out when `C[C@H]1O[C@@H](O[C@H]2[C@@H](O)C[C@H](O[C@H]3[C@@H](O)C[C@H](O[C@H]4CC[C@@]5(C)[C@H](CC[C@@H]6[C@@H]5C[C@@H](O)[C@@]5(C)[C@@H](C7=CC(=O)OC7)CC[C@]65O)C4)O[C@@H]3C)O[C@@H]2C)C[C@H](O)[C@@H]1O` was run?
Its cytotoxicity call is “active”.

How did the cytotoxicity call turn out when `N#CC1(C#N)[C@H](c2ccccc2)[C@@H]1C(N)=O` was run?
The cytotoxicity call was “inactive”.

`C[C@@H]1CN([C@H](C)CO)C(=O)c2cc(NC(=O)Nc3ccc(F)cc3)ccc2O[C@@H]1CN(C)Cc1ccc(-c2ccccc2)cc1` was tested. Which cytotoxicity call did it give?
The cytotoxicity call was “active”.

How did the cytotoxicity call turn out when `C[C@@H]1CN([C@H](C)CO)S(=O)(=O)c2ccc(-c3cncnc3)cc2O[C@H]1CN(C)C(=O)Cc1ccncc1` was run?
The cytotoxicity call was “inactive”.

For `C[C@H](O)c1nc(=O)c2ccccc2[nH]1`, which cytotoxicity call is on record?
Its cytotoxicity call is “inactive”.

How did the cytotoxicity call turn out when `C[C@@H]1CN([C@H](C)CO)C(=O)CCCn2cc(nn2)CO[C@@H]1CN(C)S(=O)(=O)c1ccc(Cl)cc1` was run?
Its cytotoxicity call is “inactive”.

`C[C@@H]1CN([C@@H](C)CO)C(=O)CCCn2cc(nn2)CO[C@@H]1CN(C)S(=O)(=O)c1ccc2c(c1)OCCCO2` was tested. Which cytotoxicity call did it give?
The cytotoxicity call was “inactive”.

Which cytotoxicity call does the source give for `COC(=O)c1c2oc(c1C(=O)OC)C(=O)N[C@H](Cc1ccccc1)Cn1cc(nn1)CNC(=O)[C@H](Cc1ccccc1)NC(=O)N[C@@H](CO)CC2` here?
The cytotoxicity call was “inactive”.

For `COc1ccc(S(=O)(=O)Nc2ccc3c(c2)CC(=O)N([C@H](C)CO)C[C@@H](C)[C@@H](CN(C)Cc2ccc(-c4ccccc4)cc2)O3)cc1`, which cytotoxicity call is on record?
Its cytotoxicity call is “active”.
